A short description of test [1]: qHTS RealTime-Glo MT Cell Viability Assay in HEK293 cells - 24 hour (AID 1224886). Further: top concentration of the series differs between compounds; nearly all actives have a fitted effect of over 50% in size. The procedure, abridged:
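Assay medium contained NanoLuc luciferase plus cell-permeant prosubstrate, added with HEK293 cells at 600 cells/well. After 5 h at 37 C/5% CO2 compounds were added; plates stayed at 37 C for 40 h with serial luminescence reads.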

Test [2] can be described thus: qHTS RealTime-Glo MT Cell Viability Assay in HEK293 cells - 8 hour (AID 1224887). Further: top concentration of the series differs between compounds; nearly all actives have a fitted effect of over 50% in size. The method, boiled down: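 Nonlytic bioluminescent viability monitoring. HEK293 at 600 cells/well with reagent; 5 h settle; compound transfer by pintool; plates held at 37 C and read at set time points.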
(In general: In qHTS, concentration-response curves come from the screen itself.)

Test [3] in a line: A CellTox Green Cytotoxicity Assay to monitor cytotoxicity in HEK293 cells - 16 hour (AID 1224888). Further: nearly all actives have a fitted effect of over 35% in size. The method, boiled down:
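Cytotoxicity was tracked continuously in HEK293 cells by a DNA-binding dye excluded from viable cells. Compounds were transferred in DMSO 5 h after seeding; fluorescence was recorded at intervals up to 40 h.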

Test [4] can be described thus: qHTS RealTime-Glo MT Cell Viability Assay in HepG2 cells - 0 hour (AID 1224889). Further: nearly all actives have a fitted effect of over 50% in size. Further: potency means the concentration at half of the fitted maximal effect. The method, boiled down: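 qHTS, HepG2, 600 cells/well, RealTime-Glo (NanoLuc + prosubstrate) added with cells; 5 h preincubation; DMSO compound addition; 37 C; luminescence at 0/8/16/24/32/40 h.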
The nature of test [5]: A CellTox Green Cytotoxicity Assay to monitor cytotoxicity in HepG2 cells - 8 hour (AID 1224890). Further: nearly all actives have a fitted effect of over 45% in size. The method, boiled down: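 Real-time, homogeneous cytotoxicity readout: dead-cell DNA staining by CellTox Green in HepG2 monolayers, fluorescence measured at timed intervals up to 40 h of continuous compound exposure.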
Test [6] can be described thus: qHTS assay to identify small molecule antagonists of the estrogen receptor alpha (ER-alpha) signaling pathway using the BG1 cell line in the presence of 0.1 nM 17-beta-estradiol - cell viability counter screen (AID 1259241). Further: nearly all actives have a fitted effect of over 40% in size. The procedure, abridged: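 In this screen, hormone-deprived VM7Luc4E2 cells were seeded at 4,000 per well, dosed with compound and 0.1 nM estradiol final, and incubated 22 hr at 37C and 5% CO2; fluorogenic live-cell protease signal reported viability.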

A short description of test [7]: qHTS assay to identify small molecule antagonists of the androgen receptor (AR) signaling pathway using the MDA cell line in the presence of 0.5 nM R1881 - cell viability counter screen (AID 1259242). Further: nearly all actives have a fitted effect of over 45% in size. The procedure, abridged: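 Cytotoxicity toward MDA-kb2 cells is measured by CellTiter-Fluor live-cell protease fluorescence after 16 hr compound exposure at 37C in the presence of 0.5 nM R1881 stimulator.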

Test [8] is described as follows: qHTS assay to identify small molecule phospholipidosis (PLD) inducers (AID 1259344; active means well fitted curve in the direction sought with a large enough effect; an effect the other way counts as inactive or inconclusive). The method, boiled down: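 Quantitative HTS in HepG2: compound plus LipidTOX Red dye for 24 h, paraformaldehyde fixation with Hoechst 33342, widefield high-content imaging; amiodarone as positive and DMSO as negative control.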
Test [9] addresses Estrogen receptor (Homo sapiens) (UniProt P03372). As to the kind of experiment: qHTS assay to identify small molecule antagonists of the estrogen receptor alpha (ER-alpha) signaling pathway using the BG1 cell line in the presence of 0.1 nM 17-beta-estradiol (AID 1259244). Further: nearly all actives have a fitted effect of over 50% in size. The procedure, abridged:
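After 5 days in hormone-depleted medium (charcoal-stripped serum, no phenol red), VM7Luc4E2 cells were seeded, incubated 24 h, then co-treated with compound and 0.1 nM (final) estradiol for 22 h before luminescence detection.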

The target of test [10] is Androgen receptor (Homo sapiens) (UniProt P10275). As to the kind of experiment: qHTS assay to identify small molecule antagonists of the androgen receptor (AR) signaling pathway using the MDA cell line in the presence of 0.5 nM R1881 (AID 1259243). Further: nearly all actives have a fitted effect of over 50% in size. The method, boiled down:
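Steps: seed MDA-kb2 cells, incubate 5 hr at 37C; pin-transfer compounds in DMSO; add R1881 to 0.5 nM final; incubate 16 hr; add ONE-Glo, wait 30 min at room temperature; read luminescence.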

Inconclusive results are not listed. Values without a mark were called inactive. The source made the active and inactive calls. Unless noted, the call rests on the fitted dose curve; in most records, active means well fitted curve in the direction sought with a large enough effect in the repeat runs; inconclusive means weak or mixed curves; inactive means no such curve, though single readings can be large; an effect the other way counts as inactive or inconclusive.

Chain of Estrogen receptor (Homo sapiens) (P03372 whole entry, looked up): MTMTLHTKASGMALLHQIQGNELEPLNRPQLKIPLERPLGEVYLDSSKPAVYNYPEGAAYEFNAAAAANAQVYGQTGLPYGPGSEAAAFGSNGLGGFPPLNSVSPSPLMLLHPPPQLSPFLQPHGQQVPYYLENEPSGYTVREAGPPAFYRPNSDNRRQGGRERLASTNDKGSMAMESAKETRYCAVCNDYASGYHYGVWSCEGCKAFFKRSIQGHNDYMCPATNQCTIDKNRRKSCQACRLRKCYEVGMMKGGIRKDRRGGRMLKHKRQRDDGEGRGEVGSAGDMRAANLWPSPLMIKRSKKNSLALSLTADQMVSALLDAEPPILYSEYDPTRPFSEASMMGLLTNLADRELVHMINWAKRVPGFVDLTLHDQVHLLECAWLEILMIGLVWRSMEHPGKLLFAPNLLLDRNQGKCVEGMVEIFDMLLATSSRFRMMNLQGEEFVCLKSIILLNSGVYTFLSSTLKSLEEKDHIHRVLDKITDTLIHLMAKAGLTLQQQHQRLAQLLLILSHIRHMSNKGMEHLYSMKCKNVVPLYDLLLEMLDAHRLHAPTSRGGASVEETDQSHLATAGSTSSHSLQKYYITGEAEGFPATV
Chain of Androgen receptor (Homo sapiens) (P10275 whole entry, looked up): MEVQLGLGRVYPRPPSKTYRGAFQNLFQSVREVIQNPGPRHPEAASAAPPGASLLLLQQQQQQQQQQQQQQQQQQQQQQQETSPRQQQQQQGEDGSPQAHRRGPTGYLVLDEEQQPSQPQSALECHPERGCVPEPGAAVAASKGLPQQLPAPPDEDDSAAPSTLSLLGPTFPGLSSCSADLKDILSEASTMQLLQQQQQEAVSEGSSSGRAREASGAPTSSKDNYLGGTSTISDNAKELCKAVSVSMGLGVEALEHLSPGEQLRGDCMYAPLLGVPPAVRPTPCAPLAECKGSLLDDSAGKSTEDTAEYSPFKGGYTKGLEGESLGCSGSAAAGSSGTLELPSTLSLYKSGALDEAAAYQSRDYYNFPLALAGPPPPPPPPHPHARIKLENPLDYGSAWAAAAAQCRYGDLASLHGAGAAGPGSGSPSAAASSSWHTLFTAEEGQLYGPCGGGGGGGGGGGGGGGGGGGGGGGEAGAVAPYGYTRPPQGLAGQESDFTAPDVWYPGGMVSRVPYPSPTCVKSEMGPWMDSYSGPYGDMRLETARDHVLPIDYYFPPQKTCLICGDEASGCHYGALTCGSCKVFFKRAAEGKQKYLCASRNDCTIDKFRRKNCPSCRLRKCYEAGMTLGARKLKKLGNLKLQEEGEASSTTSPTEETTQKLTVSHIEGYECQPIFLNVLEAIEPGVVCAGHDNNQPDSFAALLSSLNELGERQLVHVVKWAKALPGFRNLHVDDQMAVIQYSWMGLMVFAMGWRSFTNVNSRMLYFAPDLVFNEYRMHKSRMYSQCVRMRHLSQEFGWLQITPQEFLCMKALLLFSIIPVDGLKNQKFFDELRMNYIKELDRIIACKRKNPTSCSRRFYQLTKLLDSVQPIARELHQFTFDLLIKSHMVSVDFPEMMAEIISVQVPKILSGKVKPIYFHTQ

For the compound `CCCCCC(N)=O`, the Potency result in test [1], in [2], in [4], in [5] and in test [6] was “inactive” each time. The compound was called inactive in [3], in test [7] and in [8].

With `C/C=C1/CC2C=CC1C2` (configuration not stated), the Potency result in test [1], in [2], in test [4], in test [5], in test [6] and in [9] was “inactive” in each case. Further, the result in test [3] and in test [7] was inactive.

In the case of `CC1CCC(C(C)C)C(O)C1` (configuration not stated), the Potency result in [1], in test [2], in test [4], in test [5] and in test [10] was “inactive” throughout. Moreover, the call in test [3] and in test [7] was inactive.

Turning to `O=C(O)CC(C(=O)O)C(CC(=O)O)C(=O)O` (configuration not stated), the Potency entry in test [1], in test [2], in test [4], in test [5], in [6] and in test [9] was “inactive” each time. Also, the outcome in [3] and in test [7] was inactive.

In the case of `ON=C1CCCCC1`, the Potency entry in test [1], in test [2], in test [4], in test [5] and in [6] was “inactive” each time. Further, the call in test [3] and in [7] was inactive.

For the compound `CC(O)COCC(C)O` (configuration not stated), the Potency result in [1], in test [2], in [4], in test [5] and in [9] was “inactive” throughout. The outcome in test [3] and in [7] was inactive.

`CC(=O)Nc1ccccc1`: the Potency result in test [1], in test [2], in test [4], in test [5], in [6] and in [9] was “inactive” in each case. The call in [3], in test [7] and in [8] was inactive.

Take `O=S(=O)(O)c1ccc2ccccc2c1`: the Potency result in [1], in [2], in test [4], in test [5], in [6] and in test [9] was “inactive” each time. Further, the compound was called inactive in test [3] and in [7].

In the case of `CCCSc1ccc2nc(NC(=O)OC)[nH]c2c1`, the Potency result in test [1], in [2], in [4] and in test [5] was “inactive” each time. Moreover, the result in test [3], in test [7] and in test [8] was inactive.

In the case of `OCC(CO)(CBr)CBr`, the Potency entry in test [1], in test [2], in [4], in test [5] and in test [6] was “inactive” in each case. Also, the compound was classed as inactive in test [3] and in test [7].

For `CCCCCC/C(C=O)=C\c1ccccc1`, the Potency result in test [1], in [2], in test [4] and in test [6] was “inactive” each time. The call in [3] and in test [7] was inactive.

`OCCOCCN1CCN(C2=Nc3ccccc3Sc3ccccc32)CC1`: the Potency entry in test [1], in test [2], in test [4], in test [5] and in test [6] was “inactive” throughout. The call in test [3], in test [7] and in test [8] was inactive.

For `C[C@H]1C[C@H]2[C@@H]3CCC4=CC(=O)C=C[C@]4(C)[C@@]3(F)[C@@H](O)C[C@]2(C)[C@@]1(O)C(=O)CO`, the Potency entry in test [1], in test [2] and in test [5] was “inactive” throughout. The compound was classed as inactive in [3], in [7] and in test [8]. Further, in test [4], the Potency was 7.76 µM (active).

On to `O=C(O)c1cc(C(=O)O)cc(S(=O)(=O)O)c1`, for which the Potency entry in [1] and in test [2] was “inactive” throughout. Moreover, the compound was called inactive in [3] and in test [7].

Regarding `CSCCC=O`, the Potency entry in [1], in test [2] and in test [4] was “inactive” in each case. In addition, the outcome in test [3] and in [7] was inactive.

As for `CC(C)CC(=O)CC(C)C`, the Potency entry in [1], in test [2], in [5] and in [6] was “inactive” throughout. The result in [3] and in test [7] was inactive.

With `CN(C)CCC(c1ccc(Cl)cc1)c1ccccn1` (configuration not stated), the Potency result in [1], in [2] and in test [5] was “inactive” each time. For the same compound, the call in test [3] and in test [7] was inactive.

Turning to `CCCCC(CC)COC(=O)CCCCC(=O)OCC(CC)CCCC` (configuration not stated), the Potency entry in test [1], in test [2], in test [6] and in test [9] was “inactive” throughout. Besides, the outcome in test [3] and in test [7] was inactive.

Turning to `CCCCCCCCCC`, the Potency entry in test [1], in test [2], in [5] and in test [9] was “inactive” each time. Further, the compound was called inactive in test [3] and in [7].

For the compound `c1ccc2scnc2c1`, the Potency entry in [1], in test [2], in [5] and in test [9] was “inactive” throughout. Further, the outcome in test [3] and in test [7] was inactive.

With `COS(C)(=O)=O`, the Potency entry in test [1], in test [2], in test [5], in test [6] and in test [9] was “inactive” in each case. Besides, the compound was called inactive in test [3] and in test [7].

With `Oc1cccc2ccccc12`, the Potency entry in test [1], in test [2] and in [4] was “inactive” each time. The compound was called inactive in test [3] and in test [7].

Regarding `O=c1[nH]c(=O)n([C@H]2CCCO2)cc1F`, the Potency result in [1], in [2] and in test [6] was “inactive” each time. In addition, the compound was classed as inactive in test [3], in [7] and in test [8].

For the compound `OCCOCCOCCO`, the Potency entry in [1], in test [2], in test [4], in test [10] and in [9] was “inactive” throughout. Besides, the call in test [3], in [7] and in [8] was inactive.

With `COc1ccc(Cl)cc1C(=O)NCCc1ccc(S(=O)(=O)NC(=O)NC2CCCCC2)cc1`, the Potency entry in test [1], in test [2] and in test [6] was “inactive” in each case. The result in test [3], in test [7] and in test [8] was inactive.

Regarding `CC(=O)c1ccccc1`, the Potency result in test [1], in test [2], in test [4], in test [5], in test [6] and in test [9] was “inactive” in each case. Also, the outcome in [7] was inactive.

`Cc1ccc2oc(=O)ccc2c1`: the Potency entry in test [1], in [2] and in [9] was “inactive” throughout. The outcome in test [3] and in test [7] was inactive.

As to `COc1cc(Cc2cnc(N)nc2N)cc(OC)c1OC`, the Potency entry in test [1], in [2], in test [5], in test [6] and in [9] was “inactive” in each case. Moreover, the outcome in test [3], in test [7] and in test [8] was inactive.
